VP16 counter: inhibits Gal4-VP16 luciferase reporter, ROR gamma counter-screen; Drosophila S2 Gal4-VP16 UAS-luciferase, luminescence, 20 h; AID 2546; 310,000 compounds, 3.5% hits; Potency, µM (doses to about 53.6 µM), inactives show top-dose activity, negative = inhibition, most hits filed as inhibitors;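 note: Gal4-VP16 expression switched on by copper sulfate through the metallothionein promoter; nearly all actives have a fitted effect of over 50% in size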
TDP1 cell CPT: DT40-hTDP1 cell growth loss with CPT | chicken DT40 Tdp1-/-;hTDP1 cells + 20 nM CPT, ATP luminescence, 48 h | Potency, µM (titrated, usually from 46.2 µM), for inactives: at the top dose activity change, negative = growth inhibition, most hits filed as inhibitors | 420,000 compounds, 12% hits | AID 686979; note: nearly all actives have a fitted effect of over 55% in size
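Chicken DT40 Tdp1-/- cells complemented with human TDP1, 400 cells/well, exposed to compounds plus 20 nM camptothecin for at least 48 h at 37 C; viability read as ATP content by CellTiter-Glo luminescence.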
RORg inh: ROR gamma (mouse) transcription inhibition | Potency, µM (series often up to 53.6 µM), inactives show at the top dose activity change, negative = inhibition, usual class: inhibitors | P51450 | 310,000 compounds, 5.4% hits | Drosophila S2 Gal4-RORgamma UAS-luciferase reporter, 20 h | AID 2551; note: nearly all actives have a fitted effect of over 60% in size
Target sequence (P51450 whole entry, looked up, the tested form may be a part): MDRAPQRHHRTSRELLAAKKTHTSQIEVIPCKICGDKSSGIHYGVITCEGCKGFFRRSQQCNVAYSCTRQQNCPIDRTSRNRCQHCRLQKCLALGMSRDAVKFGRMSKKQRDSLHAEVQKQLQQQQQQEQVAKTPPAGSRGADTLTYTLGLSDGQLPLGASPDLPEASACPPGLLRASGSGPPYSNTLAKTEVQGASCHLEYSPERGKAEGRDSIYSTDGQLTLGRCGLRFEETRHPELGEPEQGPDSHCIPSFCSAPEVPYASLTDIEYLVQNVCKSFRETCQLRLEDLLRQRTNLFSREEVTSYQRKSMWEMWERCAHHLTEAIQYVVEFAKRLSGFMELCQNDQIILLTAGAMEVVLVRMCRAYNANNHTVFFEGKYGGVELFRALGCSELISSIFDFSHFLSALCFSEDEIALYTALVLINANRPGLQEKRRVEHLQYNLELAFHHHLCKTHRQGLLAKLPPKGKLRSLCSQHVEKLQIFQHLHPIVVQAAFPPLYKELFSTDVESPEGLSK
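Drosophila S2 cells stably expressing Gal4-DBD/mouse RORγ fusion under metallothionein promoter plus UAS-luciferase; compound 1 h, then 700 uM CuSO4 induction for 20 h at ambient temperature; inhibition read as reduced luminescence.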
TDP1 cell noCPT: qHTS for Inhibitors of human tyrosyl-DNA phosphodiesterase 1 (TDP1): qHTS in cells in absence of CPT. 420,000 compounds, 15% hits. Potency, µM (doses to about 46.2 µM), for inactives: at the top dose activity change, negative = growth inhibition, most hits filed as inhibitors. DT40 Tdp1-/- hTDP1 cells, no CPT, ATP luminescence, 48 h; note: nearly all actives have a fitted effect of over 55% in size
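Luminescent ATP content (CellTiter-Glo) served as the growth readout. Knockout chicken DT40 cells expressing human TDP1 were exposed to compounds without camptothecin for a minimum 48 hr at 37 °C.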
TDP1 block: blocks human tyrosyl-DNA phosphodiesterase 1; Q9NUW8; recombinant TDP1, AlphaScreen DNA substrate cleavage; Potency, µM (titrated, usually from 130 µM), inactives show at the highest dose activity change, negative = inhibition, most hits filed as inhibitors; 350,000 compounds, 0.28% hits; note: nearly all actives have a fitted effect of over 40% in size
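Recombinant E. coli-expressed Tdp1 (1 nM) preincubated with compound 15 min at RT, then 5'-biotin/3'-phosphotyrosine-FITC DNA substrate (15 nM) added for 5 min. AlphaScreen beads (10 ug/ml) added, 10 min RT; tyrosine-FITC cleavage read as signal loss.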
The depositor's hits bear a star; ! = not confirmed by another sample; [ ] = another dose, or the depositor's remark. Hits are enriched below; roughly 19% of the tested compounds scored in any of these assays. Calls come from the whole dose curve; as a rule, active = well fitted curve in the direction sought with a large enough effect; inconclusive = small, poorly fitted or top-dose-only effect, or another doubt; inactive = no such curve, though single readings can be large; an effect the other way counts as inactive or inconclusive. % is set by controls: 0 for no effect and ±100 for the full control effect; potency is the fitted concentration of half-maximal effect.

How did Cc1cccc(OCc2ccc(C(=O)Nc3cc(C)on3)o2)c1 do in these assays?
VP16 counter: -22%; TDP1 cell CPT: 7%; RORg inh: -17%; TDP1 cell noCPT: -16%; TDP1 block: 0%[0.0935 µM]

What do the screens show for `O=C(Cc1ccccc1)Nc1c(C(=O)c2ccccc2)oc2ccccc12`?
TDP1 cell CPT: 8%; TDP1 cell noCPT: -14%; TDP1 block: -6%[12.3 µM]

What do the screens show for `O=C(COC(=O)c1c(F)cccc1F)NCc1ccc2c(c1)OCO2`?
TDP1 cell CPT: 5%; TDP1 cell noCPT: 3%; TDP1 block: -1%[56.1 µM]

What do the screens show for `CCC(C(=O)NC1CCCCC1)n1c(SCc2ccc(F)cc2)nc2ccncc21` (stereo not given)?
VP16 counter: 12%; TDP1 cell CPT: inconclusive; RORg inh: inconclusive; TDP1 cell noCPT: inconclusive; TDP1 block: 3%

How did CCn1cc(C(=O)N2CCN(c3cc(Cl)ccc3C)CC2)c(=O)c2cc(S(=O)(=O)N3CCOCC3)ccc21 do in these assays?
TDP1 cell CPT: -9%; TDP1 cell noCPT: inconclusive; TDP1 block: 0%

How did CC(=O)NNC(=O)CCn1nnc(-c2ccc(Cl)cc2)n1 do in these assays?
VP16 counter: -3%; TDP1 cell CPT: 8%; RORg inh: 26%; TDP1 cell noCPT: -18%; TDP1 block: -4%

How did CCn1cnc2cc(NCc3ccc(C)cc3)ccc21 do in these assays?
VP16 counter: inconclusive; TDP1 cell CPT: -9%; RORg inh: inconclusive; TDP1 cell noCPT: -25%; TDP1 block: -11%

Results for CCOC(=O)N1CCN(C(=S)NC(=O)c2cc(Br)ccc2Cl)CC1 ?
VP16 counter: 5µM*; TDP1 cell CPT: inconclusive; RORg inh: 0.89µM*; TDP1 cell noCPT: inconclusive; TDP1 block: 3%

What do the screens show for `COc1ccc2[nH]c(C)c(CCNC(=S)Nc3ccc(F)cc3)c2c1`?
VP16 counter: 3.5µM*; TDP1 cell CPT: 16µM*; RORg inh: 4µM*; TDP1 cell noCPT: 23µM*; TDP1 block: 8%

How did CCCN(C(=O)c1nn(-c2ccc(C)cc2)c(=O)c2c1c1ccccc1n2C)c1ccccc1C do in these assays?
TDP1 cell CPT: inconclusive; TDP1 cell noCPT: inconclusive; TDP1 block: 0%

Results for O=C(NCCc1ccccc1)c1cc(-c2ccccc2)nc2n[nH]c(-c3ccccc3)c12 ?
TDP1 cell CPT: inconclusive; TDP1 cell noCPT: inconclusive; TDP1 block: 3%

How did Cc1ccc(C)c(S(=O)(=O)Nc2cc(SCC(=O)O)c(O)c3ccccc23)c1 do in these assays?
VP16 counter: 14µM*; TDP1 cell CPT: 5.8µM*; RORg inh: -30%[10 µM]; TDP1 cell noCPT: 6.5µM*; TDP1 block: 5%

What do the screens show for `CCCCNc1ccc(C(=O)OCCN(C)C)cc1`?
VP16 counter: 1%; TDP1 cell CPT: 13µM*!; RORg inh: 25%; TDP1 cell noCPT: inconclusive; TDP1 block: 10%

Results for CC1CN(CC(O)COC(c2ccccc2)c2ccccc2)CC(C)O1 (stereo not given) ?
VP16 counter: 4%; TDP1 cell CPT: -21%; RORg inh: -8%; TDP1 cell noCPT: -28%; TDP1 block: -1%

What do the screens show for `COc1ccccc1Nc1nn2c(=O)c3ccc(C(=O)NCc4ccc(F)cc4)cc3nc2s1`?
TDP1 cell CPT: 3.7µM*; TDP1 cell noCPT: 2.3µM*; TDP1 block: 0%

How did CCn1cnc2cc(NCc3nc4ccccc4n3Cc3ccccc3)ccc21 do in these assays?
VP16 counter: inconclusive; TDP1 cell CPT: 15µM*; RORg inh: -5%; TDP1 cell noCPT: inconclusive; TDP1 block: 8%

What do the screens show for `CCC(C)(C)C1CCc2[nH]nc(C(=O)NC(C)C)c2C1` (stereo not given)?
TDP1 cell CPT: inconclusive; TDP1 cell noCPT: 21µM*; TDP1 block: -1%

Source: PubChem
